Compound activity deposited in PubChem by several laboratories.
Compounds with a hit are over-represented: about 2.2% of the library has one in this group of screens.
iPSC survival up – hiPSC single-cell survival enhancement; survival enhancement, % at 20 µM; AID 602274; ATPlite luminescence; 100% = ROCK inhibitor wells, 0% = DMSO; actives 0.044% (n = 360,000); in the data active = survival enhancement above about 18%;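 also: cells exposed to compounds for 16 hours before the ATP read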
ABCB6 inh MLPCN – inhibitors of human ABC transporter ABCB6; Q9NP58; K562-ABCB6 porphyrin accumulation, flow cytometry, 1 h; active compounds read low; fluorescence ratio to DMSO, % at 10 µM; actives 0.19% (n = 360,000); AID 602162;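 active = fluorescence ratio to DMSO below 75%, the collection mean minus 3 SD; inconclusive = too few cells collected in the well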;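 also: signal is porphyrin accumulated inside mitochondria; 100% equals median channel fluorescence of DMSO control wells; lower ratio means ABCB6 inhibition with less porphyrin fluorescence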
Target sequence (Q9NP58 whole entry, looked up): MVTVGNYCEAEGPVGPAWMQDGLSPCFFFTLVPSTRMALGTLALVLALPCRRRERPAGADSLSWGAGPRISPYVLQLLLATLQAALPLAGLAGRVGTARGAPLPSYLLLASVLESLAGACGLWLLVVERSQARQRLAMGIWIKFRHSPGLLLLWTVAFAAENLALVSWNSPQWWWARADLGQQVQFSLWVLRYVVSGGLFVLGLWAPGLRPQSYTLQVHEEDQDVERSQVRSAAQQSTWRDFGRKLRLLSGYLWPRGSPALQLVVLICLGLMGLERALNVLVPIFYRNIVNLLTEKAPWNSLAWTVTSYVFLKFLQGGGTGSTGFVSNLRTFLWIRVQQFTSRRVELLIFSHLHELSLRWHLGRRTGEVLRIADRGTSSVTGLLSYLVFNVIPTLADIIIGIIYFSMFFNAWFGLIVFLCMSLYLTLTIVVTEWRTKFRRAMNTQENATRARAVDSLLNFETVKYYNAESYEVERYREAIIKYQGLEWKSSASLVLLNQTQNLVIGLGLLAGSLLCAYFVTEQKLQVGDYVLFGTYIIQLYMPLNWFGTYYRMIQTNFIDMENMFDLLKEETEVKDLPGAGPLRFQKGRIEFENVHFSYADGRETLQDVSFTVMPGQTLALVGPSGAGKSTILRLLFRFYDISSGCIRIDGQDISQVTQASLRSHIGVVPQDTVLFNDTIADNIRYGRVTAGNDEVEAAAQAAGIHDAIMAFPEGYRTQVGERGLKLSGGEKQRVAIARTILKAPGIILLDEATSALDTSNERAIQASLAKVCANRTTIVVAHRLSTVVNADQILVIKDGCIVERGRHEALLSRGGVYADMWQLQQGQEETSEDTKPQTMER
H9c2 protect – modulators protecting cardiomyocytes from myocardial damage; H9c2 cardiomyocytes, H2O2 injury protection, ATPLite, 2 h; protection from H2O2 cell death, % at 20 µM; actives 0.63% (n = 360,000); AID 588492;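 active = compounds giving at least 50% protection of heart cells from peroxide-induced death in the single-dose screen, raw or plate-pattern-corrected value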;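 also: 0% = DMSO wells with peroxide and 100% = DMSO wells without peroxide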
Myeloid diff MLP – compounds promoting myeloid differentiation | AID 624256 | ER-HoxA9 myeloid progenitors, lysozyme-GFP differentiation, flow cytometry | actives 1% (n = 360,000) | calls only at 10 µM;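 active = normalized GFP-positive differentiation at or above the plate's own cutoff, the solvent-only control mean plus 3 SD; inconclusive = no clear call, values can overlap the other calls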;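 also: cells exposed to compound for four days before flow analysis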
beta cell repl – inducers of beta-cell replication in MIN6 cells | MIN6 cells proliferation, ATPlite luminescence, 48 h; cells starved in 0.2% serum; 100% = growth in 10% serum | proliferation, % at 10 µM | actives 0.29% (n = 330,000);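 active = compounds whose signal lies at least 3.5 SD above the mean of all wells on their plate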;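 also: 0% = DMSO-treated cells in low-serum medium and 100% = 10% serum control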
* marks the source's active call; other numbers are inactive results; i = inactive; ? = inconclusive; / = no result shown; + = active, no number; ! = repeats disagree.

SMILES	iPSC survival up	ABCB6 inh MLPCN	H9c2 protect	Myeloid diff MLP	beta cell repl
NC(=O)c1nsc(C(=O)N(c2ccccc2)C(C(=O)NCc2ccc(F)cc2)c2ccc(O)cc2)c1N (centres undefined)	-1	99	50*	i	0
O=C(CN1CCN(S(=O)(=O)c2ccc(Br)cc2)CC1)c1ccc(O)c(O)c1	1	86	71*	?	-2
Cc1nc2ncccn2c1-c1csc(Nc2cccc(C(=O)O)c2)n1	0	100	-5	i	-2
Cc1cc(Nc2ccccc2C(=O)O)nc2nc3ccccc3c(=O)n12	0	99	81*	i	-2
O=C(CSc1ccc([N+](=O)[O-])cc1)Nc1nnc(C2CC2)s1	0	104	4	i	-3
COc1ccc(N(CC(=O)Nc2cccc(C(C)=O)c2)S(=O)(=O)c2ccc(NC(C)=O)cc2)cc1	0	96	73*	i	0
Cc1c(Cl)cccc1NC(=O)CNC(=O)Cc1n[nH]c(=O)c2ccccc12	2	91	88*	i	-3
CS(=O)(=O)c1ccc2nc(NC(=O)Cc3ccccc3)sc2c1	-2	98	15	i	-2
COc1ccc(CNc2nn3c(-c4cccc(C(=O)N(C)C)c4)cnc3s2)cc1	0	94	76*	i	/
CC(OC(=O)Cn1[nH]c(=O)c2ccccc2c1=O)C(=O)Nc1cccc(Cl)c1 (centres undefined)	0	97	59*	i	-2
Cc1[nH]c(=O)[nH]c(=O)c1CSCC(=O)OCC(=O)c1ccc(Br)cc1	0	102	2	i	1
CCn1c2ccccc2c2cc(NC(=O)c3cccc(OC)c3OC)ccc21	0	98	-13	+	-2
CCOC(=O)C1=C(COC(=O)c2ccc([N+](=O)[O-])s2)NC(=O)NC1C (centres undefined)	2	103	7	i	-3
O=C(CN1CCN(c2ccccc2F)CC1)c1ccc(O)c(O)c1	0	101	53*	i	-2
CCOc1ccc(/C=N/Nc2cc(C)nc(N3CCOCC3)n2)cc1	0	93	2	i	-1
COc1cc(/C=C2\SC(=S)N(CCC(=O)NCCc3ccccc3)C2=O)cc(OC)c1OC	0	98	-2	i	-3
Cc1ccc(CN2CCN(Cc3cn(C)nc3C)CC2CCO)o1 (centres undefined)	22*	101	-15	i	-2
Cc1ccc2c(c1)nc1c3ccccc3nc(-c3ccccc3N)n21	3	93	58*	i	/
CC(C)c1ccc(NC2CCCN(C(=O)CCN3CCCC3=O)C2)cc1 (centres undefined)	0	81	-1	+	-2
Cn1nc(C(C)(C)C)cc1C(=O)NNC(=O)c1ccc(C(F)(F)F)cc1	0	95	-9	i	-1
Cc1ccccc1C1c2[nH]c3ccccc3c2C[C@H]2C(=O)N(c3ccccc3C(=O)NCCCN3CCOCC3)C(=O)N12 (some centres undefined)	17	99	55*	i	-5
Cc1ccc(NS(=O)(=O)c2ccc3c(c2)n(C)c(=O)n3C)cc1C	0	94	-6	i	0
CC(=O)Nc1cc(-c2cccc(NS(C)(=O)=O)c2)cn2c(-c3cccc(C(C)=O)c3)cnc12	-3	91	78*	i	/
Cc1c(Cl)cnc(NC(=O)COC(=O)c2ccc3c(c2)OCO3)c1Cl	2	99	4	i	5
Cc1sc2nc(SCC(=O)N3CCCC3)[nH]c(=O)c2c1C	0	103	80*	i	-3
SMILES	iPSC survival up	ABCB6 inh MLPCN	H9c2 protect	Myeloid diff MLP	beta cell repl
CCc1ccc(OCc2cccc(C(=O)N/N=C\c3cnn(C)c3C)c2)cc1	0	109	4	+	0
CN(c1ccc(C(=O)N2CCN(Cc3ccccc3)CC2)cc1)S(=O)(=O)c1ccccc1	0	92	8	+	-1
COc1ccc([C@@H]2[C@@H]3C(=O)N(C(C)(C)C)C(=O)[C@@H]3[C@]3(C)C(=O)N(c4ccccc4)C(=O)N23)cc1	-3	103	4	+	9
CC(C)CNS(=O)(=O)c1ccc(CCC(=O)NCc2cccnc2)cc1	0	97	-7	+	-3
CCOC(=O)C(=CNc1ccccc1C)C(=O)OCC	2	91	-10	i	-6
O=C1CN(CC(=O)Nc2cccc(Cl)c2Cl)c2ccccc2N1	3	120	17	+	-5
O=C(N/N=C/c1c(O)ccc2ccccc12)c1ccc[n+](CCO)c1	0	101	56*	i	-1
Cc1ccccc1-c1nc(CS(=O)(=O)CC(=O)NC2CCCC2)c(C)o1	0	99	-1	i	4
Cc1ccc(CNC(=O)C2CCN(S(=O)(=O)c3ccc(Br)s3)CC2)cc1	0	90	5	i	0
Cc1ccc(-c2nnn(CC(=O)N(CCN3CCOCC3)C(C(=O)NC(C)(C)C)c3ccc(C)o3)n2)cc1 (centres undefined)	1	94	-2	i	-3
CC(C)(C)NC(=O)Cn1nc(C(F)(F)F)c2c1CCCC2	3	103	9	i	-1
Cc1ccc(CNC(=S)NC2CCCCC2)cc1	0	98	-6	i	-5
C=CCc1cc(Cl)ccc1OCCCn1ccnc1	0	99	-3	i	0
Cc1cc(Cl)c(S(=O)(=O)Nc2cccc(O)c2)cc1OCC(N)=O	-2	98	-2	i	0
O=[N+]([O-])c1ccc(N=Nc2ccc(O)c3ccccc23)cc1	-2	213	-26	+	/
O=C(Cn1nc(C(=O)O)c2ccccc2c1=O)c1c[nH]c2ccccc12	0	88	57*	i	-1
Oc1ccc(/C=N/N=C/c2ccc(O)c(O)c2)cc1O	0	105	52*	i	-3
CCn1c(=O)c(CCC(=O)N2CCN(c3ccccn3)CC2)c(C)c2c(C)nn(-c3cccc(C)c3)c21	-1	95	18	i	-4
COc1ccc(-c2nnc3ccc(SCC(=O)Nc4nc5ccccc5s4)nn23)cc1OC	0	97	50*	i	0
Cc1ccc(/C=N/NC(=O)c2ccccc2OCc2ccc(F)cc2)o1	-1	102	-4	i	0
CCCN(CCC)c1ccc(/C=C/c2ccc3cc(OCC)ccc3n2)cc1	0	330	-14	+	/
Cc1ccc2[nH]c(=O)c(C3C(C#N)=C(N)Oc4c3ccc3cccnc43)cc2c1 (centres undefined)	1	102	64*	i	-6
CC1CCCCN1S(=O)(=O)c1cccc2cccnc12 (centres undefined)	-2	94	3	i	4
O=C(OCc1ccccc1)N1CCC2CC1c1c(Cl)cccc12 (centres undefined)	-2	101	-26	i	/
O=C(CN1CCc2cc3c(cc2C1)OCCCO3)Nc1ccc(S(=O)(=O)N2CCCC2)cc1	0	108	0	i	-3
COc1cccc(/C=N/NC(=O)CNC(=O)c2ccc3c(c2)OCCO3)c1O	1	100	66*	i	0
COc1cccc(/C=N/NC(=O)CNC(=O)c2ccco2)c1O	-1	99	20	i	-2
COc1ccccc1C1CCN(Cc2ccc(Cl)cc2Cl)CC1	-1	97	-4	i	-6
O=c1c(/C=C(\O)c2ccc(F)cc2)nc2ccccc2n1-c1ccccc1	0	i	-2	+	-2
